A selection: hits, their analogues and other compounds. The true share with any hit is near 0.93%.
TRb-SRC2 inh – qHTS for Inhibitors of the Interaction of Thyroid Hormone Receptor and Steroid Receptor Coregulator 2. Potency, µM (series often up to 106 µM), actives largely listed as inhibitors. 0.065% of 280,000 active. AID 1469, 2008. TRbeta-SRC2 peptide binding, fluorescence polarization; receptor liganded with 1 µM T3; active = well fitted inhibition curve with a large enough effect; inconclusive = small, poorly fitted or top-dose-only effect, or effect the other way; also: nearly all actives have a fitted effect of over 50% in size
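TRb LBD 0.6 uM + Texas Red SRC2 peptide 20 nM, 1 uM T3, Tris buffer w/ 5% DMSO; compound pinned, 5 h RT; FP read ex 555/em 632; normalized to unbound and bound controls.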
Coupling enz – qHTS Assay for Inhibitors of Fructose-1,6-bisphosphate Aldolase from Giardia Lamblia: Coupling assay counterscreen; activity change, negative = inhibition, % at 58.2 µM, hits read low; coupling enzyme system counterscreen, AmpLite Red fluorescence; AID 2472, 2010; 0.67% of 290,000 active; in the data active = activity change below about -30%
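First, compound is pin-transferred into glyceraldehyde-3-phosphate coupling-enzyme reagent at 57.5 uM final and held 10 min at RT. Next, substrate, coupling system and AmpLite Red are added. After 20 min RT, fluorescence (525/598 nm) is read.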
RGS12 GoLoco inh – qHTS Assay for Inhibitors of RGS12 GoLoco Motif Activity (Red Fluorophore). Guanine nucleotide-binding protein G(i) subunit alpha-1 (Homo sapiens), P63096. Gai1:RGS12 GoLoco peptide FP, rhodamine, 10 min. Potency, µM (doses to about 61.6 µM), hits mostly inhibitors. 0.44% of 230,000 active. AID 880, 2007; active = well fitted inhibition curve with a large enough effect, not every such curve was filed as active; inactive = no such curve, though single readings can be large or run the other way; also: nearly all actives have a fitted effect of over 30% in size
Target sequence (P63096 whole entry, looked up): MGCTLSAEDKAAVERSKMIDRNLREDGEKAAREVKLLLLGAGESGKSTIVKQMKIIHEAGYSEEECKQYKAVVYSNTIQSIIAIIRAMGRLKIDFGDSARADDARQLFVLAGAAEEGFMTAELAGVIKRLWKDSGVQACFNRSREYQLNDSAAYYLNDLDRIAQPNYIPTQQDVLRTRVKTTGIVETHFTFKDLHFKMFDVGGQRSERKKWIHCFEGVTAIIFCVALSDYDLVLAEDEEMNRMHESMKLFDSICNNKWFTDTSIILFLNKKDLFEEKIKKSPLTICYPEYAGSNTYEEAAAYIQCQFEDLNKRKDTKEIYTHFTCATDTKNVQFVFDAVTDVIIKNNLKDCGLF
TR SRC2 fluor cs – Total Fluorescence Counterscreen for Inhibitors of the Interaction of Thyroid Hormone Receptor and Steroid Receptor Coregulator 2 | 0.29% of 280,000 active | AID 1479, 2009 | TRb/SRC2 Texas Red total fluorescence interference | Potency, µM (top dose mostly 106 µM); active = well fitted curve in either direction with a large enough effect; inconclusive = small, poorly fitted or top-dose-only effect
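Flags fluorescent or light-absorbing compounds by total fluorescence, S + 2P, at 555 nm excitation and 632 nm emission. Mixture: 20 nM Texas Red SRC2 peptide, 0.6 uM human TRb LBD, 1 uM T3, 5% DMSO; compound exposure 5 h at ambient temperature.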
Large screens that a line does not name were inactive; ! = not active in a repeat; [ ] = dose if it differs, or a comment.

CN1CC=C2C(C#N)=C(N)C(C#N)(C#N)[C@H](c3cccc(Cl)c3)C2C1 (some centres not stated)	Coupling enz -36
CCCN(CCC)CCNC(=O)c1nn(C)c2c1CS(=O)(=O)c1ccccc1-2	none (no result: Coupling enz, RGS12 GoLoco inh)
Cc1nc(COC(=O)c2ccc(CO)cc2)cs1	none
Cn1ncc([N+](=O)[O-])c1C(=O)N/N=C/c1ccc(F)cc1	none
Cc1ccc2cc(C(c3nnnn3Cc3ccccc3)N3CCc4ccccc43)c(=O)[nH]c2c1 (configuration not stated)	none
Cc1ccc2c(c1)-c1ncc(C(=O)c3ccccc3O)cc1CO2	none (no result: Coupling enz, RGS12 GoLoco inh)
COc1cc(/C=C2/CC(C)OC2=O)c([N+](=O)[O-])cc1OC (configuration not stated)	none (no result: TRb-SRC2 inh, RGS12 GoLoco inh, TR SRC2 fluor cs)
CCCCC1=CC2=CC(=O)C(C)(OC(=O)CC)C(=O)C2=CN1CCOC (configuration not stated)	none
Cc1cc(O)c(CN(C)C)c2c1C(=O)/C(=C/c1ccco1)O2	none (no result: TRb-SRC2 inh, RGS12 GoLoco inh, TR SRC2 fluor cs)
O=C(NC1CCCCC1)C(c1ccncc1)N(Cc1ccc2c(c1)OCO2)C(=O)c1cnsn1 (configuration not stated)	Coupling enz -46
CC(=O)Nc1ccc(N/C=C2/CCCC2=O)cc1	none
O=C(CC1Nc2cccc3cccc(c23)NC1=O)Nc1ccccc1 (configuration not stated)	Coupling enz -40
CC(C)[n+]1ccn(C2=C([O-])c3ccccc3C(=O)/C2=N\S(=O)(=O)c2ccccc2)c1	Coupling enz -44
COc1ccc(OC)c2c1C(=O)C(Cl)=C(Cl)C2=O	Coupling enz -45, RGS12 GoLoco inh 0.45µM
CCCCCCCCCCCCC/C=C/[C@@H](O)[C@@H](N)COP(=O)(O)O	RGS12 GoLoco inh 22µM!
CCOC(=O)COc1ccc([N+](=O)[O-])cc1-c1ccnc2cc(-c3ccc(C)cc3)nn12	none (no result: Coupling enz, RGS12 GoLoco inh)
CN(C)c1ncnc2ccc(-c3cccnc3)cc12	none (no result: TRb-SRC2 inh, TR SRC2 fluor cs)
CCOc1ccc(Cl)cc1/C=N/O	none
CC(C)Nc1nc(-c2ccccc2)nc(-n2ccnc2)n1	none
O=C1Cc2ccccc2C(=O)N1OCc1ccc(Cl)cc1	Coupling enz -42
Cc1c(C(=O)OC(C)C(C)C[N+](C)(C)C)oc2ccccc12 (configuration not stated)	RGS12 GoLoco inh 14µM
COc1cc(CNCc2ccncc2)cc(Br)c1OCc1ccccc1F	none
CNS(=O)(=O)c1ccc2c3c(cccc13)C(=O)N2	none (no result: TRb-SRC2 inh, RGS12 GoLoco inh, TR SRC2 fluor cs)
CCc1nnc(SCc2ccc(OC)cc2)c2cc3sc(C)cc3n12	none (no result: Coupling enz, RGS12 GoLoco inh)
Cc1cn([C@H]2C[C@H](O)[C@@H](COC(N)=O)O2)c(=O)[nH]c1=O	none (no result: TRb-SRC2 inh, Coupling enz, TR SRC2 fluor cs)
Cc1c(Cl)cccc1NC(=O)N1CCC(CN2CCOCC2)CC1	none (no result: Coupling enz, RGS12 GoLoco inh)
O=C(O)Cn1cc(C(=O)c2ccco2)c2ccccc21	none
Cc1cc(C)c2c(N)c(C(=O)NC3CCCC3)sc2n1	none
O=C1C=C(NCc2ccccc2)c2ccccc2C1=O	TRb-SRC2 inh inconclusive, Coupling enz -87
Cc1ccc2ncc(C(=O)c3ccc(C)c(C)c3)c(S(=O)(=O)c3ccccc3)c2c1	none (no result: Coupling enz, RGS12 GoLoco inh)
Cc1cccc(NC(=O)CN2C(=O)N/C(=C\c3cccn3-c3cccc(C(=O)O)c3)C2=O)c1	none
c1ccc(-c2nc(-n3ccnc3)nc(-n3ccnc3)n2)cc1	Coupling enz -51
N#Cc1c(-c2ccncc2)c2c([nH]c1=S)CCCC2	Coupling enz -36
CCOC(=O)CCN(c1ccccc1)S(=O)(=O)c1ccc2[nH]c(=O)ccc2c1	none (no result: Coupling enz, RGS12 GoLoco inh)
Cc1ccccc1Nc1c(-c2cc(Br)ccc2F)nc2ccccn12	TR SRC2 fluor cs 3.2µM[quencher] (no result: Coupling enz, RGS12 GoLoco inh)
COc1cc(OC)c(-c2cc(C(=O)NCc3ccc(F)cc3)c3c(-c4ccccc4)[nH]nc3n2)cc1OC	TR SRC2 fluor cs 3.5µM[quencher] (no result: Coupling enz, RGS12 GoLoco inh)
Cc1ccc2[nH]c(=O)c(C(c3nnnn3Cc3ccccc3)N3CCc4ccccc43)cc2c1 (configuration not stated)	Coupling enz -33
CC(=O)c1[nH]c(C)c(C(=O)NCc2ccc(Cl)cc2)c1C	TR SRC2 fluor cs 1122µM[quencher] (no result: Coupling enz, RGS12 GoLoco inh)
CCC(C)n1c(NC(=O)c2ccccc2)c(C#N)c2nc3ccccc3nc21 (configuration not stated)	Coupling enz -49
CCCCC1=CC2=CC(=O)C(C)(OC(=O)CC)C(=O)C2=CN1C1CCCC1 (configuration not stated)	Coupling enz -33!
CCOc1ccccc1CNC(=O)c1nn(C)c2c1CS(=O)(=O)c1ccccc1-2	TR SRC2 fluor cs 0.11µM[quencher] (no result: Coupling enz, RGS12 GoLoco inh)
CCn1ccc2cc(OC)ccc2c1=S	Coupling enz -83
Cn1nnc(NC(=S)NC(=O)c2ccco2)n1	TRb-SRC2 inh inconclusive, Coupling enz -43, TR SRC2 fluor cs inconclusive
CSc1ccc(CCNC(=O)c2ccc(-n3c(C)cc4c3CCC(C)C4)cc2)cc1 (configuration not stated)	TR SRC2 fluor cs 22µM[quencher] (no result: Coupling enz, RGS12 GoLoco inh)
CCCCCCC(O)CCCCCCCCCCC(=O)OC (configuration not stated)	none (no result: Coupling enz, RGS12 GoLoco inh)
Cc1ccc(-n2cccc2/C=C2/NC(=O)N(CC(=O)Nc3cccc(C)c3)C2=O)cc1	RGS12 GoLoco inh 7.9µM
CCOC(=O)c1c(C)[nH]c(C(=O)COC(=O)c2oc3ccccc3c2C)c1C	none
COc1ccc2oc(=O)c(C(=O)C[n+]3cccc(C)c3)cc2c1	RGS12 GoLoco inh 10µM
COc1ccc2c(c1)SCCC2=O	none
COc1cc(/C=N/N2C(=O)C3C4c5ccccc5C(c5ccccc54)C3C2=O)ccc1O (configuration not stated)	TR SRC2 fluor cs 0.89µM[quencher]
N[C@@H](Cn1cc(I)c(=O)n(Cc2ccc(C(=O)O)cc2)c1=O)C(=O)O	none
O=C(CC(=O)N/N=C/c1c(F)cccc1Cl)NCc1ccccc1	Coupling enz -39
CC(=O)c1coc2c1cc(O)c1ccccc12	Coupling enz -33
Cc1cccc(OCC(=O)NCC2(N3CCN(C)CC3)CCCCC2)c1C	TR SRC2 fluor cs 1259µM[quencher] (no result: Coupling enz, RGS12 GoLoco inh)
Cc1ccc(-c2cc3nccc(-c4cc([N+](=O)[O-])ccc4O)n3n2)cc1	TR SRC2 fluor cs 45µM[quencher] (no result: Coupling enz, RGS12 GoLoco inh)
